Experimental data as given in the OligoGym collection.

Target: KLK5
Experiment: pooled miR-30 sensor sort-seq; sequence = guide strand
Details: shRNA
Note: reference of the scale not given here.

Sequence | sensor-assay potency score (higher = more potent)
TTTCTGACTTAGCACGCTGATA | -1.58
TAGAGAGACACGGTCAGCCCAA | 0.0597
ACTCTGAAAACTTTCTTCCTGC | -0.332
TTCGTGTAGACACCCGGTCTGT | -0.664
TTGGGCCTTAGCAACAGCGCGG | -0.877
AACATTCTCAACATCTCTGGGA | 0.475
TGAACATTCTCAACATCTCTGG | -0.405
TTGATGATGCGGCTGCTGCTGT | -0.719
TCTCGGGTAAGCATCCTCGCAC | -0.337
TTTTCTGACTTAGCACGCTGAT | -0.837
TTGATGGGTCTGACATCTTTAG | -1.51

Target: KPRP
Experiment: as above
Details: shRNA

Sequence | sensor-assay potency score (higher = more potent)
TTTCTGTATAACAAACTGGAGC | -1.23
TACTGAGGGAAACAGCTGCTGT | -0.994
TTGGTCTCCATGGCCATCCTGA | -0.799
TTGTCGTGGTAGAGGACGCGGG | -1.43
TAGACTGACATTGAGCCTGGCC | 0.158
TAGCCCTTGACTGAAACTGGGG | -0.902
TTGAACCACCACTTGGCTCTGG | 0.211
TGGTCTTAGACTGACATTGAGC | -1.69
TCTTAGACTGACATTGAGCCTG | -0.234
AATCTCAACAGGACACCTCTGT | 0.644
